# Test results from PubChem BioAssay AID1851 (National Center for Advancing Translational Sciences (NCATS), 2009).
# About 5,800 (36%) of roughly 16,000 compounds were called active. About 23% were inconclusive and are not listed. Some of the results follow. A number with no mark means an inactive call. Calls follow the shape of the dose curve; as a rule, active = well fitted curve in the direction sought with a large enough effect; inconclusive = small, poorly fitted or top-dose-only effect, or effect the other way; inactive = no such curve, though single readings can be large or run the other way.
# Target: Cytochrome P450 2C19 (Homo sapiens) (UniProt P33261)
# Sequence (P33261 whole entry, looked up): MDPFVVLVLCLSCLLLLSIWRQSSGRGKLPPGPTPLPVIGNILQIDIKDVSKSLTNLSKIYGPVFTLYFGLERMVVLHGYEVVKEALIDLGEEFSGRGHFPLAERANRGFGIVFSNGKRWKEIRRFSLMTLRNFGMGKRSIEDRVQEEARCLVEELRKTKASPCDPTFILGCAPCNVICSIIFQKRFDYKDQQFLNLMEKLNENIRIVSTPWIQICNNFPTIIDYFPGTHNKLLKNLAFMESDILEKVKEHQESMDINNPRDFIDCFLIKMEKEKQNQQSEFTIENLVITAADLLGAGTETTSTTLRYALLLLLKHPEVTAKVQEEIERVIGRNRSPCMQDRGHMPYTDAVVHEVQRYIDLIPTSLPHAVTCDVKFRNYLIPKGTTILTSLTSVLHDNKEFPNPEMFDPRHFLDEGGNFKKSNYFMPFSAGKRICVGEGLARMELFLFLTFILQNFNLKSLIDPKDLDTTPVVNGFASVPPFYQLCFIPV
# Assay: Cytochrome panel assay with activity outcomes
# Settings: recombinant CYP, pro-luciferin dealkylation, luminescence, p450-cyp2c19; series mostly up to 57.1 µM; activity, negative = inhibition: at the top concentration
# % is scaled to controls: 0 for no effect and ±100 for the full control effect.
Structure (SMILES),AC50,"activity, negative = inhibition"
COc1ccc(OC)c(S(=O)(=O)N2CCC(C(=O)NCCc3ccccc3)CC2)c1,,-28.3%
COCC(=O)Nc1c(I)c(C(=O)NC[C@@H](O)CO)c(I)c(C(=O)N(C)C[C@@H](O)CO)c1I,,-21.5% [at 25.6 µM]
CC[C@]1(O)C[C@@H]2CN(CCc3c([nH]c4ccccc34)[C@](C(=O)OC)(c3cc4c(cc3OC)N(C)[C@H]3[C@](O)(C(=O)OC)[C@@H](C(=O)OC)[C@@]5(CC)C=CCN6CC[C@@]43[C@@H]65)C2)C1,,-25.1%
Cc1nn(C)c(C(=O)NNC(=S)Nc2ccc(Cl)cc2)c1[N+](=O)[O-],,-9.31%
CC1CN(C(=O)CN2C(=O)NC3(CCCCCC3)C2=O)CC(C)O1 (configuration not stated),,-25.4%
CCSc1nc2c(c(=O)[nH]1)C(c1ccccn1)C1=C(CC(C)(C)CC1=O)N2 (configuration not stated),,-2.31%
Cc1nn(Cc2ccc(Cl)cc2)c(C)c1NC(=O)Cn1nc([N+](=O)[O-])c(Cl)c1C,,25.1%
Cc1ccc(CSc2nnc3c(n2)OC2(Nc4ccccc4-3)C(=O)Nc3ccc(F)cc32)cc1 (configuration not stated),10 µM (active),
O=C(COc1cccc2ccccc12)NNC(=O)c1cccs1,10 µM (active),
N#Cc1c(NC(=O)C(F)(F)F)sc2c3c(=O)c4ccccc4c(=O)c=3oc3ccccc3c12,0.501 µM (active),
CC(C)CN1CCCC2(CCN(C(=O)c3csnn3)CC2)C1,,-12.1%
Cc1cccc(NC(=O)N(Cc2nc3ccccc3c(=O)[nH]2)C2CCCC2)c1,15.8 µM (active),
CCCS(=O)(=O)N1CCCC(C(=O)N2CCOCC2)C1 (configuration not stated),,10.9%
COc1ccc2[nH]cc(CCNc3ncnc4ccc(-c5ccoc5)cc34)c2c1,7.94 µM (active),
CSc1nnc(-c2sccc2OCc2ccccc2)n1C,17.8 µM (active),
COc1ccccc1N1CCN(C(=O)C(NS(=O)(=O)c2cccs2)c2ccccc2)CC1 (configuration not stated),3.16 µM (active),
COc1cc(NC(=O)c2ccccc2Cl)ccc1NC(=O)c1ccco1,8.91 µM (active),
Cc1ccc(NC(=O)c2nnn(-c3cc(C)cc(C)c3)c2N)cc1,3.98 µM (active),
CC(Oc1ccccc1)c1ccnn1S(=O)(=O)c1ccccc1 (configuration not stated),2 µM (active),
CCOc1c2ccc(C(=O)NC3CCCc4ccccc43)cc2nn1C (configuration not stated),,-18.9%
COc1cccc(C(=O)Nc2cc(C(F)(F)F)ccc2Cl)c1,7.08 µM (active),
CO/N=C(\C(=O)N[C@@H]1C(=O)N2C(C(=O)O)=C(COC(C)=O)CS[C@@H]12)c1csc(N)n1,,-19% [at 25.6 µM]
CC1CCC(C(C)C)C(OCC(O)CN2CCN(Cc3ccccc3)CC2)C1 (configuration not stated),3.55 µM (active),
CC(C)Oc1ccc(C(=O)Nc2ccc(NC(=O)c3ccco3)c(Cl)c2)cc1,3.98 µM (active),
OCCN1CCN(CCOc2cccc(Cl)c2)CC1,,28.5%

Structure (SMILES),AC50,"activity, negative = inhibition"
C/C(CCN1CCCc2nc(C)c(C)cc21)=N\OC[C@@H](C)[C@H](OCc1ccccc1)C(C)C,,-29.2% [at 11.4 µM]
C=CCSc1nnc(NC(=O)COc2ccc3ccccc3c2)s1,2.24 µM (active),
CC(C)N=c1cc2n(-c3ccc(Cl)cc3)c3ccccc3nc-2cc1Nc1ccc(Cl)cc1,,-25.3% [at 25.6 µM]
CCC/C=C(\CCC)C(NS(=O)(=O)c1ccc(-c2ccccc2)cc1)c1ccc(C(=O)OC)cc1 (configuration not stated),1.26 µM (active),
CC(=O)N1CCC2(CCCN(c3ccccc3)C2)CC1,25.1 µM (active),
CC1(C)[C@@H]2CC[C@]1(C)[C@@H](OC(=O)CSC#N)C2,,-26.6% [at 11.4 µM]
COCCn1c(=O)c(-c2cccs2)nc2cnc(Oc3ccccc3)nc21,10 µM (active),
O=C(/C=C/c1ccco1)Nc1ccc(Oc2ccccc2)cc1,5.01 µM (active),
CCC(=O)N1CCc2cc(S(=O)(=O)NC(C(=O)NCc3ccc(F)cc3)C(C)C)ccc21 (configuration not stated),,-14.1%
CC(C)(C)c1cc(Br)c(O)c(CN(Cc2cc(C(C)(C)C)cc(Br)c2O)C2CCCCC2)c1,0.631 µM (active),
O=C(Nc1ccccc1)N1CCC2(CC1)CCN(S(=O)(=O)c1ccccc1)CC2,15.8 µM (active),
Cc1ccccc1OC1C(=O)N(Cc2ccc3c(c2)OCO3)C1c1sccc1C (configuration not stated),1.12 µM (active),
CCOc1ccc(-c2cc(CCCC(=O)NCCc3ccc(OC)c(OC)c3OC)no2)cc1,1.58 µM (active),
CN(Cc1ccco1)c1ncnc2ccc(-c3ccccc3Cl)cc12,3.16 µM (active),
Cc1ccc(CN2CC34C=CC(O3)C(C(=O)NCc3ccco3)C4C2=O)cc1 (configuration not stated),14.1 µM (active),
COC(=O)c1ccc2ccn(CC(=O)NC3CCCCC3)c2c1,1.58 µM (active),
CC(C)(C)NS(=O)(=O)c1ccc(NC(=O)C(Sc2ccccc2)c2ccccc2)cc1 (configuration not stated),3.55 µM (active),
CC(C)NCCOCCSc1ccc(Cl)cc1,15.8 µM (active),
O=C1CCCN1CC(O)CS(=O)(=O)c1ccccc1 (configuration not stated),,-6.21%
CC(=O)NCCNc1cc(-c2ccccc2CN(C)C)ncn1,,-7.92%
c1ccc(C2=NN[C@@H]3c4ccccc4-c4ccccc4N3C2)cc1,,-22.1% [at 11.4 µM]
O=C(Nc1cccc(Cl)c1)N1CCN2C(=O)c3ccccc3C12c1ccccc1 (configuration not stated),2.24 µM (active),
CC(C)(C)NC(=O)CSC(=Nc1ccc(F)cc1)NC#N,2.82 µM (active),
CCCC/C=C/C(NC(=O)c1ccc(-c2ccccc2)cc1)c1ccccc1 (configuration not stated),,-0.0339%
CN(C)c1cc(-c2cccc(NS(C)(=O)=O)c2)ncn1,,-19%

Structure (SMILES),AC50,"activity, negative = inhibition"
CN(C)C(=O)Oc1cccc([N+](C)(C)C)c1,,42.9%
CCCCCCN1Cc2ccccc2C1,10 µM (active),
CCNC(=S)NNC(=O)Cc1ccccc1,,-16.7%
C[C@@H](C(=O)Nc1ccc2ccccc2c1)[C@H]1C[C@]1(C)[C@H](NP(=O)(c1ccccc1)c1ccccc1)c1ccccc1,10 µM (active),
COC(=O)c1ccccc1NC(=O)c1ccc(COc2ccc(C)c(C)c2)o1,2 µM (active),
Cc1ccnc(NCn2nnc3ccccc32)c1,15.8 µM (active),
COc1cccc2cc(C(=O)CC3(O)C(=O)N(Cc4ccccc4)c4ccccc43)c(=O)oc12 (configuration not stated),25.1 µM (active),
Cc1ccc(SCC(=O)NNC(=O)C2CCCCC2)cc1,inactive,
CCOC(=O)c1c(NC(=O)/C=C/c2ccc3c(c2)OCO3)sc(C)c1C,,-10.8%
Cc1cc2c(=O)[nH]c(N)nc2nc1C,,20.6% [at 11.4 µM]
COc1ccc(C(C(=O)NC2CCCCC2)N(C(=O)Cc2c[nH]c3ccccc23)c2ccc(NC(C)=O)cc2)cc1OC (configuration not stated),10 µM (active),
COc1ncc2nc(-c3cc(F)cc(F)c3)c(=O)n(-c3ccccc3)c2n1,,-6.54%
O=C(O)[C@H]1C[C@H](C(=O)O)N1,,29.8%
CCc1c(C)nc2ccc(Br)cc2c1Cl,3.55 µM (active),
Cc1ccccc1NC(=O)c1cccc2nc3ccccc3nc12,3.55 µM (active),
O=C(Nc1nnc(CCS(=O)(=O)c2ccc(Br)cc2)s1)c1ccc([N+](=O)[O-])cc1,,-15.8%
CC12CCC(C(=O)O)(C/C1=N\O)C2(C)C (configuration not stated),,-19.9%
COCCn1c(=O)c(-c2ccc(Cl)cc2)nc2cnc(N(C)C)nc21,,6.88%
C1CCN(CC[C@@H]2CCCCN2)CC1,,0.696% [at 11.4 µM]
OCCSCc1cc(Cl)cc(Cl)c1O,,-25.3% [at 11.4 µM]
COc1cc(OC)cc(C(=O)Nn2cc(C(=O)N3CCN(C)CC3)c3ccccc3c2=O)c1,,-11.9%
Cc1ccccc1CS(=O)(=O)Cc1ccc(C(=O)NCc2cccnc2)o1,3.55 µM (active),
CN1C(=O)c2ccccc2C(C(=O)O)C1c1cn(C)c2ccccc12 (configuration not stated),,-28.2%
CN(C)c1ncc2nc(-c3ccc(F)cc3)c(=O)n(C[C@H]3CCCO3)c2n1,,-21.9%
O=S(=O)(c1ccccc1)N1CCC2(CCN(C(c3ccccc3)c3ccccc3)CC2)CC1,,7.59%

Structure (SMILES),AC50,"activity, negative = inhibition"
COc1ccccc1-c1nnc(NC(C)=O)s1,,-11%
CCOC(=O)c1c(-c2ccccc2)csc1NC(=O)c1cccc(N2C(=O)CCC2=O)c1,3.55 µM (active),
CN(C)CCOC(=O)c1ccc(N)cc1,,-21.2% [at 11.4 µM]
Cc1cc2nc(CCN(C(=S)NCC(C)C)C3CCCC3)[nH]c2cc1C,2.24 µM (active),
Cc1ccc(NC(=O)C2C3CCCC2C3c2ccccc2)cc1C (configuration not stated),,-21.6%
CSc1nc2ccccc2cc1/C=C(\C#N)c1ccccc1,11.2 µM (active),
OC(CN1CCCCC1)CN1CCCCC1,,-13%
COC(=O)C/C=C\[C@@H](C)[C@@H](/C=N\OC[C@@H](O)[C@H]1O[C@H]2OC(C)(C)O[C@H]2[C@@H]1O)OC,,-19.4% [at 11.4 µM]
O=C(CSc1nc2ccccc2o1)Nc1ccccc1N1CCCCCC1,15.8 µM (active),
COc1ccc2c(c1)c(=O)oc1c(C)c(OCC(=O)N3CCc4ccccc4C3)ccc12,0.398 µM (active),
CC1(C)CCC(NC(=O)[C@H](N)CCC(=O)O)CC1,,12.9%
O=C(c1ccc([N+](=O)[O-])cc1)[C@@H](Br)[C@@H](Br)c1ccnc2ccccc12,1.26 µM (active),
CO[C@@H]1/C=C\CC(=O)N[C@@H](C)C(=O)OC[C@@H](OC)[C@H](C)/C=C\CC(=O)OC[C@H]1C,,-30.6% [at 11.4 µM]
COc1ncc2ncc(=O)n(Cc3ccc(F)cc3)c2n1,7.94 µM (active),
COc1cccc(CNc2ccc3nc(-c4ccc(N)cc4)c(OC)n3n2)c1,,-34.4%
CC(C)(C)NC(=S)Nc1ccc(Nc2ccccc2)cc1,4.47 µM (active),
O=C(COc1ccccc1)Nc1cc(C(F)(F)F)ccc1N1CCCC1,5.01 µM (active),
COc1ccc(/C=C/C(=O)NCc2cn(C)nc2C)cc1COc1ccc(Br)cc1,3.98 µM (active),
Cc1cc(NC(=O)CSc2nnc(-c3ccccc3)n2Cc2ccco2)no1,10 µM (active),
CC(C)NC(=O)c1ccccc1NC(=O)/C=C/c1ccc([N+](=O)[O-])cc1,,-23.5%
Cc1nc(Sc2ccccc2)c(C#N)cc1-c1ccccc1,0.631 µM (active),
Nc1ncnc2c1ncn2C[C@@H](O)C(=O)O,,-17.6% [at 11.4 µM]
